# PubChem BioAssay (NCATS)
# Records with an inconclusive call do not appear. Entries that show only a call come without a potency. Activity calls are given as the source filed them. Unless noted, the call rests on the fitted dose curve; in most records, active means well fitted curve in the direction sought with a large enough effect; inconclusive means small, poorly fitted or top-dose-only effect, or another doubt; inactive means no such curve, though single readings can be large; an effect the other way counts as inactive or inconclusive.
# Experiments:
# [1] = qHTS for differential inhibitors of proliferation of Plasmodium falciparum line W2 (AID 1883); conditions: Potency: Plasmodium falciparum W2 proliferation inhibition;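 further: potency means the concentration at half of the fitted maximal effect; parasites grown with compound for 72 h before lysis and staining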
# [2] = target: Ferritin light chain (Equus caballus) (UniProt P02791); assay: qHTS Validation Assay for Identification of Novel General Anesthetics (AID 2323); further: series mostly up to about 77 µM
# Chain of Ferritin light chain (Equus caballus) (P02791 2-175 limits assumed): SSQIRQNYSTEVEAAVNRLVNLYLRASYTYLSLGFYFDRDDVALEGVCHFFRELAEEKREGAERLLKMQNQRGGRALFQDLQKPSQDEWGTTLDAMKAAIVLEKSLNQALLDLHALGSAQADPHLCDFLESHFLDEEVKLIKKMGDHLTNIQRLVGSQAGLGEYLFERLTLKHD
# In short: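 Fluorescence at 535 nm (excitation 380 nm) reported loss of 1-AMA binding to horse-spleen apoferritin (10 uM) in PBS with 50% saturated 1-aminoanthracene, after 10 min room-temperature incubation with compound; values from Hill fits of normalized response.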
# [3] = target: ATP-dependent DNA helicase Q1 (Homo sapiens) (UniProt P46063); assay: qHTS Validation Assay for Inhibitors of RecQ-Like Dna Helicase 1 (RECQ1) (AID 2353)
# Chain of ATP-dependent DNA helicase Q1 (Homo sapiens) (P46063 whole entry, looked up): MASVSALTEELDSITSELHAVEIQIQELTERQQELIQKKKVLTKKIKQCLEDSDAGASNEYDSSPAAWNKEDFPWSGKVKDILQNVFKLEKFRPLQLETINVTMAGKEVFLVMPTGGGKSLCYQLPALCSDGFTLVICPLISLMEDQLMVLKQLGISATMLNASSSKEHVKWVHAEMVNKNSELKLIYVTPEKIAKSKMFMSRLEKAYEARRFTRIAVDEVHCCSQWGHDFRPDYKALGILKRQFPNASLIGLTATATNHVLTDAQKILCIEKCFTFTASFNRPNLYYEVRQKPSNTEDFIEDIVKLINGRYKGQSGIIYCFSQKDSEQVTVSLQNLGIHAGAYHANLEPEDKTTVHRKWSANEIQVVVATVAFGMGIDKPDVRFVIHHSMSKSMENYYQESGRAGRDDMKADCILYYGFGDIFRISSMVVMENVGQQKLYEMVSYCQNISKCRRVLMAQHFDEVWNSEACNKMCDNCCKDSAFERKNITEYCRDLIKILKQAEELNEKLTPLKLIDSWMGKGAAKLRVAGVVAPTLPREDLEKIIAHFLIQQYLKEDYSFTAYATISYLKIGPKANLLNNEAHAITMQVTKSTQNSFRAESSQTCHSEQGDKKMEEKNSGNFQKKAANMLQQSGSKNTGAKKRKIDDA
# In short: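 RECQ1T1 50 nM; forked duplex (20 bp + 30-nt ss tails) 200 nM, ATP 2 mM final; pH 8.0, 2 mM MgCl2, 2.5 ug/ml poly(dI-dC); 15 min compound preincubation; discontinuous kinetic read over 2 h at RT.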
# [4] = target: RecQ-like DNA helicase BLM (Homo sapiens) (UniProt P54132); assay: qHTS Validation Assay for Inhibitors of Bloom's syndrome helicase (BLM) (AID 2364)
# Chain of RecQ-like DNA helicase BLM (Homo sapiens) (P54132 whole entry, looked up): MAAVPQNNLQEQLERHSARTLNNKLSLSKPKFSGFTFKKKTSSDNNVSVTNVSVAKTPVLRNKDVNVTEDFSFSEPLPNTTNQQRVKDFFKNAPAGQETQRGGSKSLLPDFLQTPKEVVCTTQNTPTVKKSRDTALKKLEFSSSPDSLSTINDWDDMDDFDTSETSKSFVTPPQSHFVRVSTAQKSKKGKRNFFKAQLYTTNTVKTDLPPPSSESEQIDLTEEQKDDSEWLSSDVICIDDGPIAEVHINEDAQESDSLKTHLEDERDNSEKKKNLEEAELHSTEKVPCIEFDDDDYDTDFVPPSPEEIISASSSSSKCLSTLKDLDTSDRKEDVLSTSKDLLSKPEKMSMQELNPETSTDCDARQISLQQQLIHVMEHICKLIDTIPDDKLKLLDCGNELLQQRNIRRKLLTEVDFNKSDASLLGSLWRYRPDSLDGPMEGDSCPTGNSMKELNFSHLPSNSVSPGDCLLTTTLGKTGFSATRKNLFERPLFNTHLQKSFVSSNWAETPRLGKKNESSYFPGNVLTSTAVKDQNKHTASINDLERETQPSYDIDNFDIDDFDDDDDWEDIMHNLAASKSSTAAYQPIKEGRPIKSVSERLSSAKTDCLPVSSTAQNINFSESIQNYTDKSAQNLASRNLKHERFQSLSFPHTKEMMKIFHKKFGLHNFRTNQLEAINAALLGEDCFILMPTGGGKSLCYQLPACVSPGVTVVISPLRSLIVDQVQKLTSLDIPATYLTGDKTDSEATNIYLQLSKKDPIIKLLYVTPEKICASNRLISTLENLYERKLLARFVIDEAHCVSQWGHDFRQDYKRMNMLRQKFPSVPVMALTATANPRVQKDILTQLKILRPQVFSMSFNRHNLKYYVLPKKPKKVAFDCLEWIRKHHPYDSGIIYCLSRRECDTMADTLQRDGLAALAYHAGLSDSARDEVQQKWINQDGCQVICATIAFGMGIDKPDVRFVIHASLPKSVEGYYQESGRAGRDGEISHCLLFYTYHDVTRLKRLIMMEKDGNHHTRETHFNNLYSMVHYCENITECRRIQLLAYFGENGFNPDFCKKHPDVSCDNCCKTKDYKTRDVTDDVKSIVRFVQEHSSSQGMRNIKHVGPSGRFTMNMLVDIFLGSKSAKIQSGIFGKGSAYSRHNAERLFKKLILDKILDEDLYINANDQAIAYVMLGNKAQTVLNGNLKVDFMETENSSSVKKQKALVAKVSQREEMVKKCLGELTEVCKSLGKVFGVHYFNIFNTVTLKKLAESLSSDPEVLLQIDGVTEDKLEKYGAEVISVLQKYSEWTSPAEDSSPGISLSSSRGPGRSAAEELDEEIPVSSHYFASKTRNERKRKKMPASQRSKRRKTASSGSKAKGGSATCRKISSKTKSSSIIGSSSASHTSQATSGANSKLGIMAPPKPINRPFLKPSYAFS
# In short: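 BLM 50 nM in 25 mM Tris-HCl pH 8.0, 5 mM NaCl, 2 mM MgCl2, 1 mM DTT, 0.01% Tween-20, 2.5 ug/ml poly(dI-dC); 15 min cpd preinc, RT. Start: 200 nM forked DNA + 2 mM ATP (final). TAMRA read, 2 reads 2 h apart.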
# [5] = Cytometric Cell-Based qHTS for Inhibitors of the mTORC1 Signaling Pathway in MEF (Tsc2-/-, p53-/-) Cells (AID 2660);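 further: Tsc2 and p53 null MEFs carrying empty vector with compound for 24 h; percent of cells above a phospho-rpS6 to PI ratio cutoff in each well; series mostly up to about 38 µM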
# In short: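 Cells are plated, treated with compound for 24 hrs at 37 degree Celsius, then fixed, blocked and immunostained for phospho-rpS6 Ser235/236. Propidium iodide counterstain follows. Per-well % positive cells is derived from the PI-normalized phospho-S6 signal.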
# [6] = High Content Imaging Cell-Based qHTS for Inhibitors of the mTORC1 Signaling Pathway in MEF (Tsc2-/-, p53-/-) Cells (AID 2666);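 further: percent of cells scored positive for phospho-rpS6 Ser235/236 immunostaining by imaging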; further: potency means the concentration at half of the fitted maximal effect
# In short: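 Inhibition of rpS6 phosphorylation is measured by immunofluorescence imaging in empty-vector Tsc2-/-, p53-/- mouse embryonic fibroblasts after 24 hrs compound exposure at 37 degree Celsius. Results are reported as % positive cells per well.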
# [7] = qHTS Assay for Identification of Small Molecule Inducers of Hypoxia Response (AID 2120; active means well fitted curve in the direction sought with a large enough effect in the signal ratio, with a control signal flat, not every such curve was filed as active; the % refers to the signal ratio)
# In short: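 Cell-based qHTS for reporter induction: hypoxia response element controlled beta-lactamase in ME-180 cells. Compounds incubated 17 h at 37 degrees C; activity from blue/green (460/530 nm) ratio, inducers ranked by AC50.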
# [8] = qHTS Assay for Modulators of Human Peripheral Myelin Protein 22 (PMP22) Expression/Activity (AID 1967; active means well fitted curve in the direction sought with a large enough effect in the signal ratio; the % refers to the signal ratio)
# In short: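 Luminescence ratio of Pmp22 promoter-driven green luciferase to EF-alpha-driven red luciferase, in engineered mouse MSC80 Schwann cells, served as read-out. Compounds were incubated 24h; untreated cells defined 0% Activity; curves were classified by r2, magnitude and activity.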
# [9] = qHTS for differential inhibitors of proliferation of Plasmodium falciparum line HB3 (AID 1886); conditions: Potency: Plasmodium falciparum HB3 proliferation inhibition;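 further: parasites grown with compound for 72 h before SYBR Green readout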
structure (smiles),measurement,setting,value
Cc1nc2ccccn2c(=O)c1CCN1CCC(C(=O)c2ccc(F)cc2)CC1,Potency,[1],7.94 µM (active)
same,outcome,[2],inactive
same,Potency,[3],inactive
same,Potency,[4],inactive
same,outcome,[5],inactive
same,Potency,[6],inactive
NC(N)=N/N=C/c1c(Cl)cccc1Cl,outcome,[2],inactive
same,Potency,[3],inactive
same,outcome,[5],inactive
same,Potency,[6],inactive
C[C@@H](O)[C@H]1C(=O)N2C(C(=O)O)=C(SCCN=CN)C[C@H]12,outcome,[5],inactive
same,Potency,[6],inactive
CCn1nc(C(=O)O)c(=O)c2cc3c(cc21)OCO3,outcome,[2],inactive
same,Potency,[3],inactive
same,outcome,[5],inactive
same,Potency,[6],inactive
COc1ccc([C@@H]2Sc3ccccc3N(CCN(C)C)C(=O)[C@@H]2OC(C)=O)cc1,Potency,[1],7.08 µM (active)
same,Potency,[3],inactive
same,outcome,[5],inactive
same,Potency,[6],inactive
CC(C)(C)c1ccc(C(=O)CCCN2CCC(OC(c3ccccc3)c3ccccc3)CC2)cc1,Potency,[6],20.7 µM (active)
CCCCOCCOCCOCc1cc2c(cc1CCC)OCO2,outcome,[7],inactive
Cc1ccc(/C(=C\CN2CCCC2)c2ccccn2)cc1,outcome,[2],inactive
same,Potency,[3],inactive
same,outcome,[5],inactive
same,Potency,[6],inactive
Cc1cccc(C)c1NC(=O)C(C)N (stereo unspecified),outcome,[5],inactive
same,Potency,[6],inactive
CCCCCCCC/C=C\CCCCCCCC(=O)NCc1ccc(O)c(OC)c1,outcome,[5],inactive
same,Potency,[6],inactive
COc1cc(Cc2cnc(N)nc2N)cc(OC)c1OC,outcome,[8],inactive
same,outcome,[2],inactive
same,Potency,[3],inactive
same,outcome,[5],inactive
same,Potency,[6],inactive
COC(=O)C1=C(C)NC(C)=C(C(=O)OC(C)(C)CN(C)CCC(c2ccccc2)c2ccccc2)C1c1cccc([N+](=O)[O-])c1 (stereo unspecified),Potency,[6],inactive
CN1C(=O)CC[C@H]1c1cccnc1,outcome,[5],inactive
same,Potency,[6],inactive
CN/C(=C\[N+](=O)[O-])NCCSCc1ccc(CN(C)C)o1,outcome,[8],inactive
same,outcome,[2],inactive
same,Potency,[3],inactive
same,outcome,[5],inactive
same,Potency,[6],inactive
NC(=O)c1cn(Cc2c(F)cccc2F)nn1,outcome,[5],inactive
same,Potency,[6],inactive
CNCCC(Oc1ccccc1OC)c1ccccc1 (stereo unspecified),Potency,[9],inactive
same,outcome,[2],inactive
same,Potency,[3],inactive
same,Potency,[4],inactive
same,outcome,[5],inactive
same,Potency,[6],inactive
CN1C[C@H](C(=O)N[C@]2(C)O[C@@]3(O)[C@@H]4CCCN4C(=O)[C@H](Cc4ccccc4)N3C2=O)C[C@@H]2c3cccc4[nH]cc(c34)C[C@H]21,outcome,[5],inactive
same,Potency,[6],inactive
COCCCC/C(=N\OCCN)c1ccc(C(F)(F)F)cc1,Potency,[1],2.24 µM (active)
same,Potency,[3],inactive
same,outcome,[5],inactive
same,Potency,[6],inactive
CN(C(=O)CCCOc1ccc2[nH]c(=O)ccc2c1)C1CCCCC1,Potency,[1],14.1 µM (active)
same,outcome,[2],inactive
same,Potency,[3],inactive
same,outcome,[5],inactive
same,Potency,[6],inactive
CC(C)(Oc1ccc(CCNC(=O)c2ccc(Cl)cc2)cc1)C(=O)O,outcome,[5],inactive
same,Potency,[6],inactive
NC1=NCC2c3ccccc3Cc3ccccc3N12 (stereo unspecified),outcome,[5],inactive
same,Potency,[6],inactive
C[N+](C)(C)CCCCCCCCCC[N+](C)(C)C,Potency,[3],inactive
same,Potency,[4],inactive
same,outcome,[5],inactive
same,Potency,[6],inactive
